High-throughput results from PubChem BioAssay.
TWEAK Fn14 block: TWEAK-Fn14 signaling inhibition; TWEAK-stimulated Fn14 reporter cells, luciferase luminescence, 8 h; inhibition, % at 10 µM; 360,000 tested, 2% active; in the data active = inhibition above about 50%
LMP1 NFkB inh: Epstein-Barr LMP1 NF-kappaB reporter inhibition; LMP1-induced NF-kappaB luciferase reporter cells, luminescence; inhibition, % at 12.5 µM; 350,000 tested, 0.69% active; in the data active = inhibition above about 41%;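 also: 0% = neutral control wells and 100% = reference inhibitor control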
TRPM1 prom inh: MITF TRPM1 promoter inhibition in SK-MEL-5 cells; SK-MEL-5 TRPM1 promoter luciferase, 24 h; inhibition, % at 12.5 µM; 330,000 tested, 0.83% active;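 active = mean inhibition across replicates of 60% or more, whatever share of single replicates reaches that level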
HIF-2a inh: HIF-2a inhibition | 360,000 tested, 0.72% active | 786-0 RCC cells HIF-2a reporter, luciferase luminescence, overnight | AID 624352 | inhibition, % at 18.8 µM;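 active = inhibition of the luminescence signal of 40% or more relative to plate controls, in a single-dose primary screen at 18.75 µM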
Peg3 promoter: reduces Peg3 promoter-driven luciferase expression in HeLa. 360,000 tested, 1.7% active. inhibition, % at 20 µM. HeLa PEG-Prom luciferase reporter, luminescence, overnight. AID 588405;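 active = inhibition of at least 50% at 20 µM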
TROY NFkB inh: inhibitors of TROY-dependent NF-kB signaling. Q293 LMP1-TROYcd NF-kB luciferase reporter, 4 h. inhibition, % at 10 µM. 360,000 tested, 0.98% active. AID 1347056;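 active = compounds whose plate-normalised and pattern-corrected inhibition of the luciferase reporter signal at the single screening dose is 50% or more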
An asterisk follows results filed as active; . = no result given. Compounds with a hit are over-represented: about 4% of the library has one in this group of screens.

SMILES	TWEAK Fn14 block	LMP1 NFkB inh	TRPM1 prom inh	HIF-2a inh	Peg3 promoter	TROY NFkB inh
CCN(CC)CCCNc1nc(CN2CCOCC2)nc2sc3c(c12)CCC3	5.7	3.1	-17.7	9.9	-10.3	-9.0
O=C(CCCN1C(=O)/C(=C\c2cccs2)SC1=S)Nc1ccc(O)cc1C(=O)O	19.9	-1.4	6.0	32.4	53.2*	33.0
O=S(=O)(Nc1ccc2c(c1)OCCO2)c1cccs1	89.8*	13.4	-16.8	35.6	-12.4	74.0*
COc1ccc(/C=N/NC(=O)c2[nH]c3ccc(C)cc3c2-c2ccccc2)c(C(=O)O)c1OC	-2.8	6.3	9.8	22.1	-0.7	-6.2
NC(=O)C(Cc1ccccc1)NS(=O)(=O)c1ccc(N2CCCC2=O)cc1 (stereo not given)	3.2	-7.5	10.6	-19.2	5.8	-14.9
CCN(CC)S(=O)(=O)c1ccc(/C=C/C(=O)Nc2ccc(F)cc2F)cc1	75.9*	-6.4	-1.6	-83.9	-42.8	3.1
CCOc1ccc(NS(=O)(=O)c2ccc(SC)cc2)cc1	80.8*	8.2	-11.9	-5.4	11.6	.
Cc1ccc(S(=O)(=O)Nc2ccc(S(=O)(=O)Nc3nccs3)cc2)cc1C	-2.8	-8.8	7.6	-11.7	-2.1	-3.7
O=C(O)c1ccc(N/N=C/c2ccc(F)c(F)c2)cc1	66.5*	-2.0	0.4	-69.8	-53.1	13.7
CSc1ncnc2c1ncn2CCCNCc1ccc(C)o1	0.9	1.9	.	11.1	-5.1	4.5
CCc1nnc(NC(=O)c2ccc(OCc3c(C)noc3C)c(OC)c2)s1	2.6	-6.3	9.8	-1.5	-8.4	0.5
COC(=O)c1cc(S(=O)(=O)N2CCOCC2)c(Cl)cc1N1CCOCC1	-6.2	3.2	-0.4	15.2	-7.0	-1.1
CC(=O)c1ccc(OC(=O)C2c3ccccc3Oc3ccccc32)cc1	-3.8	-3.2	1.4	10.3	10.0	14.8
S=C(NCC1CCCO1)N1CCN(c2nc(-c3ccc(Cl)cc3)cs2)CC1 (stereo not given)	63.9*	19.4	27.0	-10.6	20.4	25.6
CCN1C(=O)/C(=C\c2nc3ccccc3c(=O)n2-c2ccccc2)c2ccccc21	57.2*	10.7	11.2	33.0	22.3	26.0
CC(C)(C)NC(=O)COC(=O)C1c2ccccc2Oc2ccccc21	5.4	-3.4	-3.1	12.5	2.3	-7.0
CCN1C(N(C)CCc2cccs2)=N[C@@H](c2ccccc2)C(C(=O)OC)=C1C	-0.1	3.1	10.5	7.2	-5.0	-19.9
Clc1ccc2c(N/N=C/c3ccc(Br)cc3)ccnc2c1	-36.9	-8.0	30.6	33.3	105.5*	-2.5
COC(=O)c1sc2ccccc2c1NC(=O)c1ccc(S(=O)(=O)N2CC(C)CC(C)C2)cc1 (stereo not given)	-12.0	10.2	-2.1	-3.2	8.5	-23.8
Oc1ccc(C[C@H]2CNC(=S)N2CC2CCCN2C[C@H](Cc2ccccc2)N2C[C@H](Cc3ccc(O)cc3)N(CCc3ccccc3)C2=S)cc1 (stereo not given in full)	58.1*	2.6	23.8	-47.3	68.3*	12.1
O=C(NC(Nc1ncc(S(=O)(=O)c2ccc([N+](=O)[O-])cc2)s1)(C(F)(F)F)C(F)(F)F)c1ccc(Cl)cc1	46.9	24.5	17.6	-2.9	41.9	53.0*
Cc1oc(-c2cccc(Cl)c2)nc1CN1CCC(C(=O)NCc2ccco2)CC1	-4.8	2.1	5.9	-5.6	3.6	-3.5
C1CCN(c2c3c(nc4nnnn24)CCCC3)CC1	2.2	-1.5	-1.6	18.2	24.3	13.7
O=C(Nc1ccc(-c2nc3ccccc3[nH]2)cc1)c1ccc2c(c1)OCO2	-4.5	-27.7	39.4	-2.5	64.4*	-68.0
O=[N+]([O-])c1ccc(/C=C/c2ccc3cccc(O)c3n2)cc1	-27.1	7.4	-18.2	-251.4	-239.4	41.0
SMILES	TWEAK Fn14 block	LMP1 NFkB inh	TRPM1 prom inh	HIF-2a inh	Peg3 promoter	TROY NFkB inh
CC1=C(C(=O)N2CCCCCC2)CC(CC(=O)NC(c2ccccc2)c2ccccc2)C(=O)N1Cc1ccccc1 (stereo not given)	-9.6	.	.	-4.5	20.4	-4.6
COCc1ccc(-c2c(-c3cc(OC)cc(OC)c3)oc(=O)c3cc(OC)c(OC)cc23)cc1	-5.4	-1.3	-63.2	-150.9	-66.6	-48.1
Clc1ccc(-c2csc(NNC3=NCCCCC3)n2)cc1	-7.0	-3.6	7.8	-84.7	-24.6	-20.6
O=C(O)c1cc(-c2ccc3c(c2)OCCO3)n[nH]1	-3.1	10.2	14.0	19.8	0.3	4.2
Cc1c(CCC(=O)NCCCC(=O)O)c(=O)oc2cc3oc4c(c3cc12)CCCC4	45.6	14.3	31.1	71.9*	-69.2	9.1
COc1cc(C2Oc3ccccc3C=C2[N+](=O)[O-])cc(OC)c1OC (stereo not given)	-13.6	.	.	32.0	52.0*	-0.2
O=[N+]([O-])c1cc(-c2nc(-c3ccncc3)no2)ccc1Cl	-35.1	10.0	29.6	-22.6	104.6*	-15.0
O=C(COc1cc(Cl)ccc1Cl)N1CCNC1=O	4.7	2.6	-3.9	6.0	15.6	-17.1
C=CCn1c(O)c(N=NC(=S)Nc2ccccc2F)c2cc(S(=O)(=O)N3CCOCC3)ccc21	-8.3	51.9*	14.3	21.2	20.2	-4.8
CSc1ccc(CNC(=O)C2(C)CCCN(C(C)=O)C2)cc1 (stereo not given)	-1.4	.	.	1.3	-5.2	-4.8
Cc1cc(O)c(-c2n[nH]c3c2C(c2cccc(O)c2)N(Cc2cccnc2)C3=O)cc1Cl (stereo not given)	18.1	3.4	5.0	32.6	25.1	63.0*
Clc1ccc(-n2ncc3c(NCCN4CCOCC4)ncnc32)cc1	83.0*	20.1	7.1	-2.2	-63.6	67.0*
Cc1sc2ncnc(N/N=C/c3ccc(O)cc3)c2c1C	51.6*	5.1	-14.6	-125.7	-101.7	-0.6
COc1ccccc1/C=N/NC(=O)CSc1cc(C)nc2ccccc12	22.2	-7.4	1.4	12.4	7.4	22.6
COC(=O)c1ccccc1NC(=O)c1cn(-c2ccc(C)c(C)c2)c(=O)c2ccccc12	22.1	17.4	0.3	15.6	52.4*	7.9
CCN(CC)C(=O)CSc1nnc2nnc3cc(Cl)ccc3n12	0.8	1.4	72.5*	12.2	-8.2	-2.9
CC(C)NC(=O)c1ccc2sc([C@H]3C[C@H](O)[C@@H](CO)O3)nc2c1	3.5	.	.	3.3	-4.3	6.0
COc1ccc(NC(=O)CN2C(=O)NC(C)(C3CCCCC3)C2=O)c(OC)c1 (stereo not given)	1.9	4.8	-1.4	2.7	16.6	-17.4
Nc1cccc(C(=O)OCC(=O)Nc2cccc3c2C(=O)c2ccccc2C3=O)c1	-42.0	16.4	17.5	-20.8	25.9	-15.0
CN1CCN(C(c2ccc(Cl)cc2)c2cc(Cl)c3cccnc3c2O)CC1 (stereo not given)	28.1	-9.4	43.4	50.2*	65.1*	-4.3
O=C(Cc1nn[nH]n1)NCc1ccccc1Cl	11.9	-4.4	-0.9	8.8	5.2	-1.4
Cc1ccc(NC(=O)Cn2nc(C)c3ccccc3c2=O)cc1	71.8*	-0.2	-2.6	11.1	7.6	.
COc1ccccc1C=C1CCc2ccccc2C1=O	71.5*	.	.	-173.2	-207.9	26.8
